These results are taken from PubChem BioAssay AID2283302 (EPA ToxCast).

Each structure is given as a SMILES string. Results filed as inconclusive are left out. Activity calls are given as the source filed them. The calls were made as follows: active = hit-call score of the fitted dose curve at least 0.9, where 1 is the maximum; inconclusive = response in the unintended direction; inactive = score below 0.9.

The AC50 is the midpoint of the concentration-response curve, whichever way the signal moves.

Sequence of rat Gamma-HydroxyButyrate Receptor (GHB), Tspan17 (gene 306771) (Q4V8E0 whole entry, looked up): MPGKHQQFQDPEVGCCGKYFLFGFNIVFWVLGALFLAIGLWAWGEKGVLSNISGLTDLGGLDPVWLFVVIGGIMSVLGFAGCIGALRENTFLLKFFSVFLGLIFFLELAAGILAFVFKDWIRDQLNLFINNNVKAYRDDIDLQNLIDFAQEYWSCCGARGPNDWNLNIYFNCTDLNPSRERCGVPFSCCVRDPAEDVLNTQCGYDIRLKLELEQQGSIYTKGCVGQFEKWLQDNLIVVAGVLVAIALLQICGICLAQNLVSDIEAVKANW

The target of the assay is rat Gamma-HydroxyButyrate Receptor (GHB), Tspan17 (gene 306771) (UniProt Q4V8E0). The experiment in a line: NVS_GPCR_rGHB: NovaScreen (NVS) G Protein-Coupled Receptor Assay for rat Gamma-HydroxyButyrate Receptor (GHB). As for the experimental part:
NVS_GPCR_rGHB is a biochemical, single-readout assay that uses extracted gene-proteins from Rat forebrain in a tissue-based cell-free assay. Measurements were taken 1 hour after chemical dosing in a 48-well plate.NVS_GPCR_rGHB is one of one assay component(s) measured or calculated from the NVS_GPCR_rGHB assay. It is designed to make measurements of radioligand binding, a form of binding reporter, as detected with scintillation counting signals by Filter-based radiodetection technology.Data from the assay component NVS_GPCR_rGHB was analyzed into 1 assay endpoint. This assay endpoint, NVS_GPCR_rGHB, was analyzed in the positive analysis fitting direction relative to DMSO as the negative control and baseline of activity. Using a type of binding reporter, loss-of-signal activity can be used to understand changes in the binding as they relate to the gene Tspan17. Furthermore, this assay endpoint can be referred to as a primary readout, because the performed assay has only produced 1 assay endpoint. To generalize the intended target to other relatable targets, this assay endpoint is annotated to the gpcr intended target family, where the subfamily is metabotropic glutamate receptor.
Binding assays used specific radioligands (tritiated, iodinated) with non-radioactive competitive displacement ligands in agonist or antagonist protocols (as indicated) and various reference compounds and inhibitors to titrate specific binding to receptors and transporters. Most enzyme assays (CYPs, kinases, phosphatases, proteases, HDACs) used recombinant protein and specific substrates (fluorescence mostly, some colorimetric and radioactive) and inhibitors, followed by a biochemical separation of substrate and product. All assays for the biochemical HTS were initially run in duplicate at a single concentration (10 uM for CYP450 assays and 25 uM for all others). Assay-chemical combinations meeting a pre-defined threshold (e.g., 30% inhibition and other criteria defined below) were then run in singleton concentration-response format with maximum concentration of 20 uM for CYPs and 50 uM for all others. Each assay was run with positive and negative controls, and concurrent controls on every plate. The follow-up (secondary) screen tested active chemical-pairs in concentration series, as well as a few additional assays not tested in the primary screen, some selected negative inactives, and several cases re-run in the concentration series for confirmatory purposes.
For `COP(=S)(OC)Oc1nc(Cl)c(Cl)cc1Cl`, the molecule was classed as inactive. Still for that read-out and setting: the entry for `CCOP(=O)(OCC)Oc1nc(Cl)c(Cl)cc1Cl` is “inactive”. On to `Clc1nc(Cl)nc(Nc2ccccc2Cl)n1`, for which the AC50 is 18.6 µM (active). The same measure, in the same setting: the figure for `Cc1cc(Cl)ccc1OCC(=O)O` is 25 µM (active). In the case of `CO[C@@H]1[C@H](OC(=O)NC(=O)CCl)CC[C@]2(CO2)[C@H]1[C@@]1(C)O[C@@H]1CC=C(C)C`, the molecule was classed as inactive. The same measure, in the same setting: with `CCOC(=O)CC(SP(=S)(OC)OC)C(=O)OCC` (centres undefined) the entry was “inactive”; with `CC(C1CC1)C(O)(Cn1cncn1)c1ccc(Cl)cc1` (centres undefined), “inactive”. As to `N#CSCSC#N`, the AC50 is 19.5 µM (active). As for `CC(C)Oc1cccc(NC(=O)c2ccccc2C(F)(F)F)c1`, the call was inactive.
